# From PubChem BioAssay
# Only some compounds are listed: those with a hit (about 0.58% of all), similar ones and a draw of the others.
# Eya2 inh: qHTS Assay for Inhibitors of the Phosphatase Activity of Eya2. Protein phosphatase EYA2 (Homo sapiens), O00167. recombinant Eya2, OMFP fluorescence dephosphorylation (OMFP is methylfluorescein phosphate). Potency, µM (top dose mostly 76.9 µM), without a hit: at the top dose activity, negative = inhibition, hits mostly inhibitors. hit rate 0.006% among 330,000; note: potency is the fitted concentration of half-maximal effect; % is set by controls: 0 for no effect and ±100 for the full control effect
#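 Eya2 protein (added as 0.2 uM solution) was preincubated with compound for 10 min at ambient temperature in 50 mM HEPES pH 7.5, 50 mM NaCl, 5 uM MgCl2, 0.05% BSA, 1 mM DTT. OMFP (added at 50 uM) then reacted 10 min; fluorescence read at 485/525 nm.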
# Glioma ERSR ind: qHTS for Inducers of the Endoplasmic Reticulum Stress Response (ERSR) in Human Glioma: qHTS; U87-MG GRP78 promoter luciferase reporter, 16 h; Potency, µM, for the others: at the top dose activation, hits mostly activators; hit rate 0.02% among 420,000; AID 602332, 2012; note: potency is the fitted concentration of half-maximal effect; series mostly up to about 76 µM; % of control where 0% means no effect; nearly all actives have a fitted effect of over 35% in size
#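 ERSR induction read as luciferase luminescence (Bright-Glo, 10 min at room temperature) in stably transfected human U87-MG glioma cells exposed to compounds for 16 h, using GRP78 as sensor.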
# CtBP-E1A inh: qHTS Assay for Inhibitors of the CtBP/E1A Interaction; AlphaScreen GST-E1A/His-CtBP binding, 1536-well; hits give low values; hit rate 0.49% among 340,000; activity change, % (concentration not given with the values); AID 651724, 2012; CtBP / adenovirus E1A interaction (AlphaScreen); in the data active = activity change below about -65%; inconclusive = mostly about -30% to -63%; note: % is set by controls: 0 for no effect and ±100 for the full control effect
#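 Homogeneous bead-based format: GST-tagged E1A captured on glutathione donor beads, His-tagged CtBP on nickel acceptor beads; compounds precede bead addition by 2 h at 37 °C.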
# Six1-Eya2 blk: qHTS Assay for Inhibitors of the Six1/Eya2 Interaction | AlphaScreen GST-Six1/His-Eya2 binding, biochemical; hits give low values | Homeobox protein SIX1 (Homo sapiens) + Protein phosphatase EYA2 (Homo sapiens), … | hit rate 0.56% among 360,000 | activity change, % (test concentration not listed); in the data active = activity change below about -65%; inconclusive = mostly about -30% to -63%; note: % is set by controls: 0 for no effect and ±100 for the full control effect
# Target sequence (O00167 whole entry, looked up): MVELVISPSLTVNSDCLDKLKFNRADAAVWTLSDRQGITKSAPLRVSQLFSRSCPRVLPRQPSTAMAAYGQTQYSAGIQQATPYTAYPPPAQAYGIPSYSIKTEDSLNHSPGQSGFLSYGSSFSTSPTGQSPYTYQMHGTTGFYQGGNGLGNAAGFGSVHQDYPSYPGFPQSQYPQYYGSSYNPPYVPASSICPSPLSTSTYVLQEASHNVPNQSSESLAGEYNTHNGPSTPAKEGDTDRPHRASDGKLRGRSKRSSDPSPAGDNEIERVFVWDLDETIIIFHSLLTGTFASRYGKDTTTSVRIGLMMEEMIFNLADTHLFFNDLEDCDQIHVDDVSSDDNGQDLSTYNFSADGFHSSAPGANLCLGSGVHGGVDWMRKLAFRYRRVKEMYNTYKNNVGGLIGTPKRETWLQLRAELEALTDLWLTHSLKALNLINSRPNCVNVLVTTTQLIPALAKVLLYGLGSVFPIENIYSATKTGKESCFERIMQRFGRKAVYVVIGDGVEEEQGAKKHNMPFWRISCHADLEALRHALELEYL
# Target sequence (Q15475 whole entry, looked up): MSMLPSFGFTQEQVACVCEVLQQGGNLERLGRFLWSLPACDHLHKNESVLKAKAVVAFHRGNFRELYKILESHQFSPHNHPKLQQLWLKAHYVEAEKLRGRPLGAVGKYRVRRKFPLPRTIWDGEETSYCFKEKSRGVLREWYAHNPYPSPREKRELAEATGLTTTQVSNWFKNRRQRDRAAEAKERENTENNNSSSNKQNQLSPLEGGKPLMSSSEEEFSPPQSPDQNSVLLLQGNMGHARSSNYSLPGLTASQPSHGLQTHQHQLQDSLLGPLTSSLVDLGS
#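 AlphaScreen luminescence read after one hour at 37 °C in darkness. Pin-transferred compounds met GST-Six1 and His-Eya2 protein (5X stock 250 nM/500 nM) plus glutathione donor and Ni-chelate acceptor beads (5X, 50 ug/mL).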
# * = called active by the depositor; ? = inconclusive; nt = not tested or not shown. Unless noted, calls come from the whole dose curve; as a rule, active = well fitted curve in the direction sought with a large enough effect; inconclusive = small, poorly fitted or top-dose-only effect, or another doubt; inactive = no such curve, though single readings can be large; an effect the other way counts as inactive or inconclusive.
SMILES,Eya2 inh,Glioma ERSR ind,CtBP-E1A inh,Six1-Eya2 blk
O=S(=O)(NCc1nc(N2CCCC2)c2cc(Cl)ccc2n1)c1ccccc1OC(F)(F)F,nt,-3.0%,nt,nt
COc1ccc(C(=O)N/N=C/c2c(C)[nH]c(=O)[nH]c2=O)cc1,-9.1%,-2.7%,-85.9*,?
CC(NC(=O)C1CCOCC1)c1nnc2n1CCN(Cc1cc3c(cc1Cl)OCO3)CC2 (centres undefined),nt,-5.6%,nt,nt
O=C(CSc1ccc(-c2ccccn2)nn1)c1ccccc1,-1.2%,5.1%,-87.7*,-86.4*
CCCC(=O)NC(c1cccc([N+](=O)[O-])c1)c1ccc2cccnc2c1O (centres undefined),nt,-4.8%,?,-91.3*
O=C(O)CC(C(=O)O)N1C(=O)/C(=C/c2ccc(-c3nc4ccccc4s3)o2)SC1=S (centres undefined),-25.9%,-3.2%,?,-77.2*
O=C(Nc1cccc(N2CCC(NCc3cnn(-c4cccc(F)c4)c3)CC2)c1)c1ccncc1,nt,-3.2%,nt,nt
COc1ccc2nc(/C=N/NC(=O)[C@H](CCSC)NC(=O)OC(C)(C)C)ccc2c1,-4.0%,1.4%,-4.7,-24.8
OCCN1CCN(Cc2cc(Cl)c3cccnc3c2O)CC1,-13.0%,4.2%,-95.3*,-90.3*
OC1(c2ccc3c(c2)CN(Cc2nccs2)CCO3)CCN(c2ccccc2F)CC1,nt,2.2%,nt,nt
O=C(NC(C(=O)N/N=C/c1cc([N+](=O)[O-])ccc1O)c1n[nH]c(=O)c2ccccc12)c1ccccc1 (centres undefined),-3.6%,-4.3%,-87.8*,-90.1*
CCOC(=O)Cc1c(C)nc2c(-c3ccccc3)c(C)[nH]n2c1=O,0.1%,-2.4%,-2.2,-7.8
COc1cccc(/C=N/NC(=O)c2c(-c3ccccc3)noc2C)c1OC,nt,-5.1%,-0.3,-0.4
CCOc1cc(/C=N/NC(=O)c2c(-c3ccccc3)noc2C)ccc1O,-23.7%,-3.2%,-3.9,-15.8
O=S1(=O)CCOC[C@H](c2ccccc2)N1Cc1ccc(Cl)c(Cl)c1,nt,-4.5%,nt,nt
O=[N+]([O-])c1cc2cccnc2c2ncccc12,6.9%,-5.1%,nt,?
Cc1ccc(Nc2nnc(SCC(=O)NCC3CCCO3)s2)cc1C (centres undefined),0.7%,0.7%,-77.5*,-68.2*
COc1ccc(CC(=O)Nc2ccc(C(=O)Nc3nccs3)cc2)cc1OC,-14.4%,1.0%,-74.4*,-81.3*
CC(C)(C)c1nnc(N/N=C/c2ccccc2)n(N)c1=O,-12.2%,8.3%,-7.3,-1.1
CC(C)(C)NC(=O)c1cccc(NC(=O)c2ccc(NC(=O)c3ccco3)cc2)c1,1.3%,4.1%,-16.0,-79.4*
OCC[C@@H]1C[C@H](O)[C@@H](O)[C@@]2(OCCc3ccccc32)O1,-4.1%,-2.1%,-8.9,-1.9
CCCCC(=O)NC(c1ccccc1OC)c1ccc2cccnc2c1O (centres undefined),0.7%,-4.1%,-91.6*,-76.2*
COc1cccc(C2(CC(=O)N3CCN(c4ccccc4O)CC3)CC(=O)N(C3CCCC3)C2=O)c1 (centres undefined),nt,1.5%,nt,nt
CSc1ccccc1C(=O)NCc1nc(-c2cccc(NC(=O)c3ccoc3C)c2)oc1C,nt,0.0%,nt,nt
NS(=O)(=O)c1ccc(Nc2nc(-c3ccc(O)cc3O)cs2)cc1,3.0%,0.3%,-79.7*,-66.6*
SMILES,Eya2 inh,Glioma ERSR ind,CtBP-E1A inh,Six1-Eya2 blk
COc1ccc(Cc2nnc(N/N=C/c3ccc(O)cc3)[nH]c2=O)cc1OC,-1.7%,0.3%,-91.2*,-81.7*
CCOc1ccccc1C(=O)N/N=C/c1cccc2cccnc12,-2.7%,-4.7%,?,?
Oc1ccc(/C=N/Nc2ccc(Cl)nn2)c(O)c1O,-6.9%,-0.6%,nt,-95.3*
COc1ccc(-c2c(C)[nH]n3c(=O)c(Cc4ccccc4)c(C)nc23)cc1OC,7.8%,-0.6%,?,-67.1*
C=CC1=C(C(=O)O)N2C(=O)C(NC(=O)/C(=N\O)c3csc(N)n3)C2SC1 (centres undefined),nt,-5.8%,nt,nt
COc1cc(/C=N/NC(=O)c2cccc(NC(=O)c3ccccc3C)c2)ccc1O,-4.7%,0.7%,?,?
Cn1c(C(c2cc3ccccc3n2C)c2cc3ccccc3n2C)cc2ccccc21,nt,-10.4%,nt,nt
CC(Sc1nnc(NCc2ccccc2)s1)C(=O)Nc1ccc2c(c1)C(=O)c1ccccc1C2=O (centres undefined),1.8%,1.2%,-82.2*,-66.3*
CC(Oc1cccc(Cl)c1)C(=O)Nc1nc(-c2ccccn2)cs1 (centres undefined),0.8%,-4.5%,-73.9*,?
Oc1ccc(CNc2ccccc2F)c2cccnc12,-3.1%,-0.8%,-93.8*,-91.3*
COc1ccccc1N1CCN(Cc2cc(Br)c(O)c3ncccc23)CC1,-13.8%,-4.5%,-84.6*,-91.7*
COCCC1CCCCN1Cc1nc(N2CCCCC2)c2cc(OC)c(OC)cc2n1 (centres undefined),nt,-5.7%,nt,nt
CN(C)c1ccc(N=Nc2cccc3ccoc23)cc1,-15.1%,3.0%,nt,-65.1*
COc1ccc(C(NC(C)=O)c2ccc3cccnc3c2O)c(OC)c1 (centres undefined),2.4%,-7.7%,?,?
O=C(CCc1ccccc1)NCC(=O)N/N=C/c1ccc(O)cc1O,10.9%,-4.9%,nt,-65.6*
CC1=C(SCCC#N)S/C(=C2\SC(C)=C(SCCC#N)S2)S1,-0.7%,2.4%,-4.6,-78.0*
Cc1ccccc1CN1[C@H](C)[C@H](c2ccccc2)OCCS1(=O)=O,nt,-0.7%,nt,nt
CC(=NNC(=S)N(Cc1ccccn1)Cc1ccccn1)c1cnccn1,nt,2.7%,-3.1,-90.2*
CN(C)c1ccc(N=Nc2cccc(F)c2)cc1,1.8%,-4.7%,-67.1*,-78.2*
C/C(=C(\CCO)SSCC1CCCO1)N(C=O)Cc1cnc(C)nc1N (centres undefined),nt,-4.7%,nt,nt
O=C(CNC(=O)c1cccnc1)N/N=C/c1ccc(O)cc1O,15.3%,-1.9%,-86.3*,-71.6*
CCOC(=O)C1CCN(C2=C(NS(=O)(=O)c3ccc(Cl)cc3)C(=O)c3ccccc3C2=O)CC1,1.5%,-6.7%,-81.5*,?
COc1ccc(OCC(=O)Nc2ccc(NC(=O)c3cccs3)c(OC)c2)cc1,-1.9%,-4.9%,3.3,6.3
Oc1c(CN2CCCCC2)cc(COCc2ccccc2)c2cccnc12,-13.2%,-2.0%,-3.4,-84.9*
Oc1ccc(C2=Nn3c(nnc3-c3ccco3)SC2)cc1O,-3.7%,?,-94.0*,-89.4*
SMILES,Eya2 inh,Glioma ERSR ind,CtBP-E1A inh,Six1-Eya2 blk
Oc1c(C(Nc2cccc(C(F)(F)F)c2)c2ccncc2)ccc2cccnc12 (centres undefined),-18.7%,-2.1%,-94.3*,-91.9*
CCOC(=O)C1CCCN(C2=C(NS(=O)(=O)c3ccc(Br)cc3)C(=O)c3ccccc3C2=O)C1 (centres undefined),-22.9%,-5.7%,nt,-71.3*
CC(Sc1nnc(Nc2ccccc2)s1)C(=O)Nc1nc(-c2ccccc2)cs1 (centres undefined),-5.7%,1.1%,-7.2,-13.4
CN(C)c1nc(-c2ccccn2)nnc1-c1ccccc1,-29.8%,-3.8%,-96.4*,-91.8*
O=C1c2ccccc2C(=O)c2c(Nc3ccc(CCO)cc3)ccc(O)c21,2.2%,0.0%,nt,-83.4*
C[N+](C)(CCCCCC[N+](C)(C)C1c2ccccc2-c2ccccc21)C1c2ccccc2-c2ccccc21,nt,-3.7%,nt,nt
Nc1nnc(CC(=O)N/N=C\c2cc([N+](=O)[O-])ccc2O)s1,-9.7%,-2.5%,-90.5*,-92.2*
